Pin1 inhibitor = qHTS Assay to Find Inhibitors of Pin1; Pin1 FP peptide displacement, HiFluor488, 10 min; Potency, µM (top dose mostly 115 µM), without a hit: at the highest dose activity, negative = inhibition, hits mostly inhibitors; actives 0.009% (n = 390,000); AID 504891, 2011; active = well fitted inhibition curve with a large enough effect in the polarisation, with a control signal flat, not every such curve was filed as active; inconclusive = small, poorly fitted or top-dose-only effect, or effect the other way, or a change in a side signal; inactive = no such curve, though single readings can be large or run the other way; the % refers to the polarisation; note: potency is the fitted concentration of half-maximal effect; % is set by controls: 0 for no effect and ±100 for the full control effect
a7 integrin act = qHTS for Activators of Integrin-Mediated Alleviation for Muscular Dystrophy; alpha7betagal myoblasts, beta-gal FDG fluorescence, 48 h; Potency, µM (series often up to 38.3 µM), without a hit: at the top dose activation, actives largely listed as activators; actives 0.064% (n = 350,000); AID 624291, 2012;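 note: potency is the fitted concentration of half-maximal effect; 100% = response of the positive control SU9516; nearly all actives have a fitted effect of over 60% in size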
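alpha7betagal+/- myoblasts (passage 13, 250/well) treated 48 h at 37C with compounds at 1:260 dilution of DMSO stock. Lysed, then beta-galactosidase activity read as FDG fluorescence (ex 480/em 540) after 30 min, with pre-read for autofluorescence.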
PKM2 act = qHTS Assay for Activators of Human Muscle isoform 2 Pyruvate Kinase; Pyruvate kinase PKM (Homo sapiens), P14618; purified PKM2, Kinase-Glo ATP luminescence, activation; response scale: 0% is enzyme alone, no compound; Potency, µM (highest dose often 57.5 µM), without a hit: at the highest dose activation, most hits filed as activators; actives 0.34% (n = 260,000); note: potency is the fitted concentration of half-maximal effect; % is set by controls: 0 for no effect and ±100 for the full control effect; nearly all actives have a fitted effect of over 55% in size
Target sequence (P14618 whole entry, looked up, canonical isoform): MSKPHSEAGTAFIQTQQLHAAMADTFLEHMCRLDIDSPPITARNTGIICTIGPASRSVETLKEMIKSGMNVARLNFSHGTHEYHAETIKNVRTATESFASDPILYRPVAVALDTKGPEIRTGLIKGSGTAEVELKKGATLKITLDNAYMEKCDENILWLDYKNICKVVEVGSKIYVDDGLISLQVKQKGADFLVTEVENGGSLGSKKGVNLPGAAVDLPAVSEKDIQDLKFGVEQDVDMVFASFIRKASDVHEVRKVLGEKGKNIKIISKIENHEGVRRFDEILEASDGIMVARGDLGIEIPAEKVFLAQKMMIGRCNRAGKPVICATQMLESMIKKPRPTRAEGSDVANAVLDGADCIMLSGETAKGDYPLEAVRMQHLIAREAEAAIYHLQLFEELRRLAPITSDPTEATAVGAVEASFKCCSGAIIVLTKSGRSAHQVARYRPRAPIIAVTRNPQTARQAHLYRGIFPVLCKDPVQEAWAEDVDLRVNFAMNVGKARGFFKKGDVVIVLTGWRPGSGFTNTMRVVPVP
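hPK-M2, >95% pure; 0.1 mM ADP / 0.5 mM PEP final; imidazole pH7.2 buffer w/ 7 mM MgCl2, 50 mM KCl; 1 h RT; Kinase-Glo lum. Intermediate enzyme activity for dual inhibitor/activator qHTS.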
IL-2 act = qHTS of IL-2 Activators | IL-2 activation reporter assay, cell-based qHTS; stimulated with anti-CD3/CD4/CD28 beads; in transgenic mouse T cells | actives 0.065% (n = 360,000) | activation, % (series mostly up to about 46 µM); in the data active = activation above about 50%; inconclusive = mostly about 30% to 49%; note: 0% is about no effect
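Quantitative HTS in unstimulated transgenic mouse T cells, with memory T cells as non-tolerant control and PMA/ionomycin as tolerance-bypass control. Compound pretreatment lasted 60 minutes before 18 h bead stimulation; EGFP/DsRed fluorescence read.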
USP2a block = qHTS Assay for Inhibitors of Ubiquitin-specific Protease USP2a Using CHOP2 as the Reporter; USP2 core, Ub-CHOP2 coupled fluorogenic reporter, 485/531; Potency, µM (titrated, usually from 38.3 µM), without a hit: top-dose activity change, negative = inhibition, usual class: inhibitors; actives 0.01% (n = 330,000); AID 463254, 2010;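 note: potency is the fitted concentration of half-maximal effect; plate controls were DMSO wells for no effect and full inhibition by NEM control for full effect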
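Deubiquitinase activity read as fluorescence (485/531 nm) after Ub-CHOP2 cleavage activates the enterokinase reporter on its substrate; USP2 core 10nM, Ub-CHOP2 and substrate 25nM each, 30min compound preincubation then 60min RT; data normalized to NEM, curves fitted.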
ClpP mod = qHTS Assay for Activators of ClpP; Potency, µM (doses to about 57.5 µM), without a hit: top-dose activity change, negative = active; purified B. subtilis ClpP, FRET peptide cleavage, 20 min; actives 1.9% (n = 340,000); ATP-dependent Clp protease proteolytic subunit (Bacillus subtilis (strain 168)), P80244; active = well fitted falling curve with a large enough effect; inconclusive = small, poorly fitted or top-dose-only effect; inactive = no such curve, though single readings can be large or run the other way; note: potency is the fitted concentration of half-maximal effect; the source files actives as falling curves though it sought activators and does not explain the sign; nearly all actives have a fitted effect of over 65% in size
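ClpP 10 microg/mL final, pH 8 Tris/KCl buffer with BSA, glycerol, Tween-20; compound pinned in; FRET-FV substrate; RT 20 min; Ex320/Em430; ΔFRET vs ADEP 5.8 microM, DMSO, no enzyme.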
* marks the source's active call; other numbers are inactive results; ? = inconclusive; / = no result given; [ ] = another dose, or the depositor's remark. A selection: hits, their analogues and other compounds. The true share with any hit is near 1.9%. Unless noted, calls come from the whole dose curve; as a rule, active = well fitted curve in the direction sought with a large enough effect; inconclusive = small, poorly fitted or top-dose-only effect, or another doubt; inactive = no such curve, though single readings can be large; an effect the other way counts as inactive or inconclusive.

SMILES	Pin1 inhibitor	a7 integrin act	PKM2 act	IL-2 act	USP2a block	ClpP mod
Cc1sc2ccccc2[n+]1Cc1ccccc1	/	/	/	/	/	0%
CCCCc1c(CCC)c(=N)c2ccccc2n1C	-2%	-63%	-9%	-5	2%	16µM*
CCCCCOC(=O)c1[nH]c2c(c1C)C(=O)CC(c1ccco1)C2 (stereo unspecified)	1%	0%	16µM*	-4	-3%	-13%
COc1ccc(N=c2nc(-c3ccccc3)n(-c3ccc(C)cc3)s2)cc1	?	/	/	/	/	-1%
O=[N+]([O-])c1ccc(C(=S)N2CCN(c3ccc(F)cc3)CC2)cc1	0%	-47%	-3%	2	-1%	/
Cc1c(C)c2cc(Cl)c(O)c(CN3CCCC(C)C3)c2oc1=O (stereo unspecified)	-9%	-5%	-4%	-2	-1%	6.3µM*
COc1ccccc1N1CCN(C(=O)CSc2ncccc2-c2nc3ccccc3[nH]2)CC1	22%	-15%	0%	1	-1%	?
CC1=C(C(=O)OC(C)C)C(c2coc3ccccc3c2=O)C2=C(CCCC2=O)N1 (stereo unspecified)	-5%	17%	6%	0	-2%	3.5µM*
CCCN1CCC(NC(=O)Nc2ccccc2C(=O)OC)CC1	-3%	-7%	4%	-1	0%	28µM*
Cc1c(C)c2cc(Cl)c(O)c(CN3CCN(C)CC3)c2oc1=O	6%	-8%	0%	-3	3%	16%
COc1ccc(-c2ccc(-c3noc(-c4cccc(OC)c4)n3)c(OC)n2)cc1	-4%	1%	6%	0	2%	3.2µM*
COCCN1C=C(C(=O)OC)C(c2ccccc2C(F)(F)F)C(C(=O)OC)=C1	-2%	29%	2%	0	-2%	-6%
CC(C)(C)c1ccc(/C=C/C(=O)N2CCOCC2)cc1	-5%	-1%	-9%	1	0%	22µM*
Cc1ccc(Nc2c(-c3c[nH]c4ccccc34)nc3cc(C)ccn23)cc1	?	/	/	/	/	28µM*
O=C(Nc1ccc(F)cc1F)c1cc2n(n1)C(C(F)(F)F)C1CCCCC1N2 (stereo unspecified)	7%	-12%	2%	0	4%	28µM*
O=C(C[N+]1(CCO)CCOCC1)c1cccs1	/	/	/	/	/	0%
COc1cc(OC)cc(-c2sc3ccc(OC)cc3c2-c2ccc(O)cc2)c1	1%	-25%	/	0	1%	?
O=CN/C=C/c1cc(O)ccc1O	?	-43%	-95%	-1	10%	22µM*
COC(=O)c1c(C)nc(C)c2c(=O)oc3ccccc3c12	-16%	-2%	-1%	0	-2%	0%
